# Reference: ChEMBL document CHEMBL3988442, “University of Dundee, Small-Polar-MMV Screening Library” (2021)
# Experiments:
# [1] = molecular target: T1, Aspartate--tRNA(Asp/Asn) ligase (Mycobacterium tuberculosis (strain ATCC 25618 / H37Rv)) (UniProt P9WFW3); test: Assay for Asp RNA synthetase-1 from Mycobacterium tuberculosis; assay type: functional; set-up: scale not given: direction of the effect not stated beside the values; conditions: 30 µM; note: in the data most compounds retested in dose-response had high values
# T1 sequence (whole entry): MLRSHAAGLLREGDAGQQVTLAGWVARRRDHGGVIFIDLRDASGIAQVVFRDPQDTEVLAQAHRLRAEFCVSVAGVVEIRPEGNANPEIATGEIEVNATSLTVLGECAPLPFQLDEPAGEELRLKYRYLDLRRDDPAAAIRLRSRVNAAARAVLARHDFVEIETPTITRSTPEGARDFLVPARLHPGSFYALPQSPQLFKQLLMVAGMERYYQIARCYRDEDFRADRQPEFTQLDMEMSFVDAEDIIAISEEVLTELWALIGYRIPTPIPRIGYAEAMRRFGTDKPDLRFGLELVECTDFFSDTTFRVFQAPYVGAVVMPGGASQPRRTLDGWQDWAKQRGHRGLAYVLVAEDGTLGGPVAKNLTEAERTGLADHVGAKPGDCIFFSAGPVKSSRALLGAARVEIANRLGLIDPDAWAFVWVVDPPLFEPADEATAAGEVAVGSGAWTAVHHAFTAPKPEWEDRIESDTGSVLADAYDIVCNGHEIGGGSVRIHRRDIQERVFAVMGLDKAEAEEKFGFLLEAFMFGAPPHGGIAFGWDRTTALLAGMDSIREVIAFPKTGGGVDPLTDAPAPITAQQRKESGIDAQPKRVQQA
# [2] = molecular target: Shiga toxin 2 (Escherichia coli O157:H7) (UniProt P09385+P09386); test: E. coli 0.157:H7 Shiga Toxin SOP - stx2 screening assay; assay type: functional; set-up: scale not given: direction of the effect not stated beside the values; conditions: 30 µM
SMILES,Percent Effect [1] [%],Percent Effect [2] [%]
CC(NC(=O)NCc1cccc(N2CCCC2=O)c1)c1ccccc1 (stereo not drawn),-1.99,21.2
OCC1CCCN1c1cc(NCCNc2ccccn2)ncn1 (stereo not drawn),8.62,-85.7
CCC(=O)N1CCC2(CC1)c1nc[nH]c1CCN2S(C)(=O)=O,-2.17,14.6
Cc1cc(CNC(=O)N2CCCN(Cc3ccccc3)CC2)no1,-4.23,9.91
Cc1ncsc1C(=O)NC1CCN(Cc2ccc(C#N)cc2)CC1,1.55,-28.6
Cc1cnn(CC(C)NCc2nc(-c3cccnc3)no2)c1 (stereo not drawn),1,-15.5
Cn1cnc2c1CCN(Cc1csc(-c3ccsc3)n1)C2,3.77,-95.3
CC1CN(C(=O)c2ccn(-c3cccc(Cl)c3)n2)CCO1 (stereo not drawn),-3.19,-15
CCOc1ccc(CN(C)C(=O)NC(C)c2nncn2C)cc1 (stereo not drawn),0.975,-14.2
Cc1nccc(CNC(=O)NCCOc2ccc(F)c(F)c2)n1,-2.26,-21
CCn1cc(N)c(C(=O)NCc2cnn(C)c2)n1,-1.99,-25.8
COCCN1C[C@@H](C)[C@@]2(COCCN(C(=O)Cc3ccccc3)C2)C1,1.75,-6.45
CC(NC(=O)c1nc(=O)[nH][nH]1)c1ccc(OCC2CC2)c(F)c1 (stereo not drawn),-2.07,5.49
CCOc1cccc(C(C)NC(=O)N2CCC(C(N)=O)CC2)c1 (stereo not drawn),-2,11.2
CN(Cc1cccc(F)c1)S(=O)(=O)N1CCOCC1,-3.02,3.45
CC(C)n1ccnc1CN1CCCN(C(=O)c2cccnc2O)CC1,-2.15,-43.9
COCCN1C[C@@H]2CCCO[C@@H]2[C@H](N(C)Cc2ccco2)C1,0.0735,-6.84
COC(=O)c1ccc(N2CCN(C(=O)c3cnn(C)c3)C(C)C2)cc1 (stereo not drawn),0.343,-15.2
Cc1ccc(C2CCCCCN2Cc2cn(C)nc2C)s1 (stereo not drawn),-2.17,-71.3
O=C(CS(=O)(=O)c1ccccc1Cl)NC1CCCCNC1=O (stereo not drawn),-8.65,4.72
O=C(c1cscn1)N1C[C@H]2CCCC(OCc3cccnc3)[C@H]2C1 (stereo partly drawn),6.49,-13.5
Cc1nc(CN2CCCC(NCCOCC(F)(F)F)C2)no1 (stereo not drawn),-8.65,-8.56
CCC(NC(=O)C1CCN(S(=O)(=O)N(C)C)CC1)c1ccc(C)c(C)c1 (stereo not drawn),4.22,-32.8
CNc1cc2c(nn1)CCN(C(=O)c1cc(F)cc(F)c1)C2,-0.49,12.4
O=C(COCC1CC1)N1CCCC(n2cncn2)C1 (stereo not drawn),-4.03,18.2

SMILES,Percent Effect [1] [%],Percent Effect [2] [%]
Cc1n[nH]c(C)c1C1CCCN1C(=O)NCC(=O)NC(C)(C)C (stereo not drawn),1.47,-24.4
CN(C)CC1CN(Cc2csc(C3CCCC3)n2)CCO1 (stereo not drawn),1.38,14.5
COc1c(CNC2CCOc3ccccc32)c(C(C)C)nn1C (stereo not drawn),0.728,2.37
CCN(CC)c1ccc(C(=O)NCc2cccnc2-n2cncn2)cn1,6,-12.3
Cc1nc(N2CCN(C)CC2)ncc1C(=O)N1CCC(O)(CO)CC1,3.4,5.75
COCCN1CC(C(=O)NCc2ccnc(-n3cccn3)c2)CC1=O (stereo not drawn),-0.544,-36.8
CCc1nc(C)c([C@H]2CN(C)C[C@@H]2C(=O)Nc2ccc(OC)cc2)[nH]1,-1.19,9.62
c1nc2c(c(C3CC3)n1)CCN(Cc1ccoc1)CC2,2.3,-14.5
O=C(CCn1ccc2cc(Br)ccc21)NCc1ccc(C(=O)O)cc1,8.3,30.7
O=c1nc(SCc2cccnc2)c2c(n1CCO)CCC2,-12,13.4
O=C(c1n[nH]c2c1CCN(Cc1nccs1)C2)N1CCCC1,-0.578,-3.88
CC(=O)c1cccc(OCCCC(=O)N(C)Cc2ccccn2)c1,-1.04,-20
COc1cccc(CNCCc2cc(F)cc3c2OCOC3)c1,-4.9,-27.3
Cc1cccc(C(=O)N2C[C@@H](OCc3cccnc3)[C@H]3OCCC[C@@H]32)n1,-2,-30.7
Cc1cc(C(=O)N2CCCCC2C)ccc1NCC(=O)N1CCOCC1 (stereo not drawn),-12.3,-49.1
COc1ccc(OCC(=O)NC(C)c2ccccc2)c(C(=O)O)c1 (stereo not drawn),-1.11,-9.07
CC(=O)Nc1nc(C(=O)Nc2ccc(F)cc2)cs1,-0.259,-5.87
O=C(Cn1cc(C(=O)O)ccc1=O)Nc1ccc(F)cc1Cl,-8.57,-28.6
O=C(NCCC1=CCCCC1)C1CCCN(c2ccc3nncn3n2)C1 (stereo not drawn),-1.84,-5.94
Cc1cc(C)n(C2CCCN(C(=O)CCNS(C)(=O)=O)C2)n1 (stereo not drawn),-0.16,-20
Cc1cnn(CC2CCCN2CC(=O)N(C)CCC#N)c1 (stereo not drawn),-0.546,-11.9
CCNc1cc2c(nn1)CCN(C(=O)Cc1noc3ccccc13)C2,-2.87,24.9
CCCS(=O)(=O)N1CCC2(CN(c3ccsc3)C(=O)CN2C)C1 (stereo not drawn),-3.98,-8.23
Cc1ccc2oc(C(=O)N3CCCC(n4nc(C)cc4C)C3)cc2n1 (stereo not drawn),-3.54,1.89
O=C(c1cccnc1)N1CCCC(c2cc(C(F)F)n3ncnc3n2)C1 (stereo not drawn),5.29,8.99

SMILES,Percent Effect [1] [%],Percent Effect [2] [%]
CCc1noc(C(C)N2CCN(c3ccc(C#N)cn3)CC2)n1 (stereo not drawn),-2.49,-26.5
O=C(NC1CCC1)[C@@H]1C[C@@H]2CCN(Cc3cccs3)C[C@@H]2O1,-2.46,-16.7
Cc1cc(CN(C)C(=O)NC2CCN(Cc3ccccc3)C2)no1 (stereo not drawn),2.94,-10.9
CCS(=O)(=O)Nc1ccc(C(=O)NCCCN2CCCC2)cc1,8.39,-19
Cc1cnn(CC2CCCCN2C(=O)c2ccnc(N(C)C)c2)c1 (stereo not drawn),1.07,16.2
CC(C)Oc1ccccc1CNC(=O)N1CCC(n2cncn2)CC1,-5.72,-31.1
CC(C)CN1C(=O)C2(CCN(Cc3nccs3)C2)c2ccccc21 (stereo not drawn),-0.662,-65.4
CCc1nc(CC(=O)NCC(Cc2ccc(F)cc2)C(N)=O)cs1 (stereo not drawn),1.14,3.77
CCn1ccnc1CN1CCN(CCOc2ccccc2OC)CC1,-3.95,-17.6
COCCn1ccnc1C1CCCN(C(=O)CSCC2CC2)C1 (stereo not drawn),-2.09,12.8
CC(=O)Nc1nc(C(=O)N2CCCC(n3ccnc3)C2)cs1 (stereo not drawn),-1.21,0.121
Cc1nc(C(C)(C)NC(=O)Nc2cccc(C#N)c2)no1,-0.287,-19.6
COc1cccc(-n2c(C)cc(C(=O)O)c2C)c1,-3.77,5.95
O=C1OCCN1CCc1nc(-c2cc3c4c(c2)CC(=O)N4CCC3)cs1,1.61,9.08
CCOCCn1c(=O)[nH]c2cc(C(=O)N(C)CCc3cn[nH]c3)ccc21,0.279,-26.7
Cc1ccc(C)c(OC2CCN(C(=O)c3ccc(O)nc3)CC2)c1,-0.922,26.4
Cn1cc(CN2C[C@@H]3COC[C@]3(CNC(=O)c3ccsc3)C2)cn1,0.656,-3.31
COCc1noc(-c2ccc(N(C)Cc3cc(C)no3)nc2)n1,0.703,-7.35
CCCc1n[nH]c(C2CN(CCCS(C)(=O)=O)CCO2)n1 (stereo not drawn),-3.39,-21.5
COc1ccc(-c2nnc(SC(C)C(=O)NC3CC3)[nH]2)c(OC)c1 (stereo not drawn),2.19,7.63
Cc1csc(CCCNC(=O)[C@H]2CNC[C@@H](C(=O)N3CCCC3)C2)n1,-3.08,-2.63
COc1cccc(-c2nccnc2C2CCN(C(C)=O)CC2)c1,-3.41,16.4
CCNC(=O)[C@@H]1C[C@@H](NC(=O)c2cccnc2O)CN1Cc1ccsc1,-2.94,19.7
O=C1CC(c2ccccc2F)c2c(n3ccsc3nc2=O)N1 (stereo not drawn),1.48,-23
